Compounds with a hit are over-represented: about 1.5% of the library has one in this group of screens.
IDE cell inh = inhibitors of human insulin-degrading enzyme in cells; P14735; HEK cells, FAbetaB cleavage, fluorescence polarization; inhibition, % at 5.59 µM; 0.41% of 320,000 active; AID 434962;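 active means percent inhibition above the average of all tested compounds plus 3 SD, set per screening campaign, cut at about 16% in these data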;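 further: IDE supplied by intact live HEK cells; FP after avidin binding of uncleaved biotin substrate so inhibition keeps polarization high; 0% = DMSO wells and 100% = 60 µM reference IDE inhibitor Ii1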
Target sequence (P14735 whole entry, looked up): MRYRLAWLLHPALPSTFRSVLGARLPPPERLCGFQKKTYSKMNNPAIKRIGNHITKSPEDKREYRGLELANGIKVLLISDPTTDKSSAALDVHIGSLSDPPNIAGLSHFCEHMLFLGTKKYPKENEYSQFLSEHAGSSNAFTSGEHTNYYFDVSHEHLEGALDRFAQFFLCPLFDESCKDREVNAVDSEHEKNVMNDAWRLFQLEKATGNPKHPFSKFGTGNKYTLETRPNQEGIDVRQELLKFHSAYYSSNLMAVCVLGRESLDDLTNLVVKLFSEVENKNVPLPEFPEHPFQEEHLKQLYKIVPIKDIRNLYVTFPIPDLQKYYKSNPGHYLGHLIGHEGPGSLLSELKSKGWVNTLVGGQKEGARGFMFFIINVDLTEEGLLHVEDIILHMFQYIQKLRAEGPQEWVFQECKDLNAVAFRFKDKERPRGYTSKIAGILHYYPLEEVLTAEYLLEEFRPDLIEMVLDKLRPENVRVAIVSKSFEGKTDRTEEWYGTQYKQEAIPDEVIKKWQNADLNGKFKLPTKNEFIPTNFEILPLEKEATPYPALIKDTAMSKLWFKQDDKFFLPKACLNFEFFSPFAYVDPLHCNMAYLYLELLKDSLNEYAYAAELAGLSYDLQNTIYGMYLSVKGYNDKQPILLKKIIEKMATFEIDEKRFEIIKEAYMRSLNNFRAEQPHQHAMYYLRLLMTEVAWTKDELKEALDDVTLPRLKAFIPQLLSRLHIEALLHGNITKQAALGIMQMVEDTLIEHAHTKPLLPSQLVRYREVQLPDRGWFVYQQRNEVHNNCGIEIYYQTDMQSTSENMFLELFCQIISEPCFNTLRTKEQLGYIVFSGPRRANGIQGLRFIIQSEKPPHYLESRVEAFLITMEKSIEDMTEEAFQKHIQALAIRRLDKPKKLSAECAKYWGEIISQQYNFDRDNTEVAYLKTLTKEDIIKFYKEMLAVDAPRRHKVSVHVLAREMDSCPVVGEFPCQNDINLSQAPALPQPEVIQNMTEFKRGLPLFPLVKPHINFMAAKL
cardiac RTF act = increases calcium sensitivity of human cardiac regulated thin filaments; P19429+P45379; 0.24% of 340,000 active; IANBD-labeled TnC RTF fluorescence at EC20 calcium; 0% EC20 calcium, 100% full calcium; activation, % at 7.2 µM;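 active means activation above the mean over all tested compounds plus 3 SD, cut at about 30% in these data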;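 further: rise in fluorescence read as greater calcium sensitivity of cardiac thin filaments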
CRFR2-BP ag = agonists of human CRF-binding protein/CRF-R2 receptor complex; activation, % at 13.2 µM; AID 588473; HEK293 CRF-R2/CRF-BP, calcium dye fluorescence (FLIPR); percent of saturating CRF peptide response; 0.46% of 350,000 active;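 active means activation of at least 50%, plus an integration ratio under a set limit after plate pattern correction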;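 further: plate controls were neutral control wells without compound for no effect and CRF at EC100 for full effect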
RTF Ca sens inh = cardiac RTF calcium desensitization; P19429+P45379; IANBD-labeled cardiac RTF, Ca2+ fluorescence; inhibition, % at 7.15 µM; 0.12% of 340,000 active; AID 493244;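 active means inhibition above the mean inhibition of all tested compounds plus 3 SD, cut at about 17% in these data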;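 further: assay run at fixed EC70 calcium of 1.6 mM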
IDE cell activ = IDE (human) activation, cell-based; HEK cells, FAbeta-B cleavage, fluorescence polarization; 0% vehicle, 100% cell-free pure enzyme wells; P14735; activation, % at 5.96 µM; AID 493087; 0.073% of 340,000 active;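 active means activation above the mean of all tested compounds plus 3 SD, set per screening campaign, cut at about 17% in these data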
TPT1 inhibitor = C. albicans TPT1 enzyme inhibition. 0.81% of 300,000 active. inhibition, % at 5 µM. AID 1962. recombinant caTPT1, FP RNA substrate dephosphorylation;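 active means inhibition above the mean of all tested compounds plus 3 SD, set per screening campaign, cut at about 24% in these data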;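 further: plate controls were DMSO alone for no effect and ferristatin control at 100 nM for full effect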
* hit, by the source's call; i = inactive; · = no result given; + = active, no number.

SMILES	IDE cell inh	cardiac RTF act	CRFR2-BP ag	RTF Ca sens inh	IDE cell activ	TPT1 inhibitor
OCC[C@@H]1C[C@H](O)[C@@H](O)[C@@]2(OCc3cc(C(F)(F)F)ccc32)O1	·	·	-1	·	·	·
COc1cc2oc3ccccc3c2cc1N(CC(=O)N1CCCCC1)S(=O)(=O)c1ccc(C)cc1	2	-3	89*	-7	1	-1
CC(=O)n1nc2nc(C)cc(C)c2c1N	3	3	0	-8	1	-5
CCOC(=O)Nc1ccc(NCc2ccc(F)cc2)nc1N	15	72*	36	-67	-12	7
Cc1cccc(-c2nc(NCCN(C)C)c3ccccc3n2)c1	·	·	-1	·	·	·
Cc1[nH]c2nc3ccccc3n2c(=O)c1CCC(C)C	-9	7	1	-5	-1	1
O=C(Nc1cccc2ncccc12)c1ccc2c(c1)OCCO2	4	-1	57*	-47	0	-5
N#Cc1ccc(CC(=O)c2ccccc2)[nH]c1=O	·	-4	58*	-3	-13	·
CCOC(=O)c1sc(NC(=S)NC(=O)c2cccc(OC)c2)nc1C	3	-6	58*	3	4	-3
CSc1ncc(C(=O)Nc2cccnc2)c(C(F)(F)F)n1	·	-4	1	-9	-1	·
O=C(O)c1coc2ccccc12	1	·	0	·	·	-3
C=CCn1c(=O)[nH]c2nc3cc(N=CN(C)C)c(C)cc3nc2c1=O	-1	131*	144*	-141	-8	-58
CCOC(=O)C1=C(O)/C(=C/c2ccc(-c3ccccc3C(=O)O)o2)SC1=Nc1ccc(C)cc1	·	1	43	-19	-18	·
C[C@H](CO)N1C[C@H](C)[C@@H](CN(C)S(=O)(=O)c2cn(C)cn2)OCc2cnnn2CCCC1=O	·	·	1	·	·	·
CCOC(=O)C1=C(Cc2ccc(OC)cc2)C(=O)c2ccccc2C1=O	·	10	61*	-34	-35	·
O=C(NCC1CC1)c1onc(CSc2ccc(F)c(F)c2)c1C(=O)NCC1CC1	-2	-4	0	-18	65*	-2
CC(C)n1cc(/C=C/c2cc[n+](C)cc2)c2ccccc21	·	344*	58*	-475	-32	·
Cc1sc(N)nc1-c1c(C)n(C)c2ccccc12	·	-3	-5	-4	1	·
COc1cc(CNc2ncnc3c2[nH]c2ccc(C)cc23)cc(OC)c1	55*	-2	-4	6	-41	2
CCN(CC)CCNC(=O)CS(=O)Cc1nc(-c2ccccc2Cl)oc1C (stereo not given)	1	0	0	-8	18*	1
CCOc1ccc(NS(=O)(=O)c2ccc(C(=O)N3CC(C)OC(C)C3)cc2)cc1 (stereo not given)	0	4	108*	-9	-1	·
COc1cc(OC)c(OC)cc1/C=C1/Cc2ccccc2C1=O	5	31*	51*	-60	-8	-5
Cn1c(=O)c(NCCc2ccccc2)c2c3c(cccc31)C(=O)c1ccccc1-2	-11	+	273	i	-16	-51
COc1ccc(C(=O)NC(=S)NNC(=O)c2ccc(C)cc2)cc1	4	7	132*	-3	8	-3
CN(c1ccccc1)c1ncnc2c1ncn2C	·	2	-2	-4	-1	·
SMILES	IDE cell inh	cardiac RTF act	CRFR2-BP ag	RTF Ca sens inh	IDE cell activ	TPT1 inhibitor
CCOc1ccccc1NC(=O)COc1cccnc1[N+](=O)[O-]	2	3	-3	-17	0	·
Cc1ccc(NC(=O)c2cc(S(=O)(=O)N3CCCCC3)ccc2N2CCOCC2)cc1S(=O)(=O)N(C)C	·	83*	2	-110	2	·
Cc1ccc(C)c(NC(=O)COC(=O)c2cc3ccccc3oc2=O)c1	1	4	-1	-9	0	·
CC(NC(=O)CN1CCCC1)c1ccccc1 (stereo not given)	4	-6	3	-1	4	-2
C=C(C)COc1ccc(-c2[nH]ncc2Oc2ccc(OC)cc2)c(O)c1	2	-3	4	5	21*	-1
COc1ccccc1-n1c(SCC(=O)Nc2ccccc2F)nc2[nH]ncc2c1=O	6	-5	-3	1	-26	0
N#CCSc1ccccc1NC(=O)COC(=O)C1CCN(C(=O)c2ccc(Cl)cc2)CC1	·	·	1	·	·	·
COc1cc(CNC2CCCC2)cc(OC)c1OC	-2	8	-2	3	18*	0
N#C/C(=C\c1cc([N+](=O)[O-])c(N2CCOCC2)cc1N1CCOCC1)c1nc2ccccc2[nH]1	-2	0	-1	-10	2	-5
O=C(O)c1cccc2c1-c1ccc(Cl)cc1C2	·	-2	-1	1	1	·
COCO/C=C(\NC(C)=O)c1ccccc1	2	-2	1	-6	31*	·
N#CC(C#N)=C1C=C2C=C(N3CCCCC3)CCC2CC1 (stereo not given)	-30	·	187*	·	·	3
CCCCCCc1cc2cc(C(=O)NC)c(=N)oc2cc1O	3	7	286*	-6	0	9
Cc1ccc(Cn2nc(C)c(C(=O)N3CCN(S(=O)(=O)/C=C/c4ccccc4)CC3)c2C)cc1	-3	-5	0	-5	33*	·
COc1ccc(CNC(=O)C2CCCN2C)cc1OC (stereo not given)	0	-1	2	-5	6	-3
O=C(O)c1ccccc1C(=O)N1CCN(c2ccccc2)CC1	7	3	0	-8	0	-6
FC(F)(F)c1cc(CCN2CCNC[C@@H]2CC2CCCCC2)cc(C(F)(F)F)c1	-3	-3	15	-6	23*	·
Cc1ccc(Cn2nnc(C(=O)Nc3cccc(C)c3C)c2N)cc1	5	6	105*	-5	-2	0
CCN(CC)S(=O)(=O)c1cc(NC(=O)c2ccc3c(c2)NC(=O)C(C)S3)ccc1C (stereo not given)	-1	0	0	-8	0	·
COc1cc(/C=C/C(=O)/C=C(O)/C=C/c2ccc(O)c(OC)c2)ccc1O	15	27	130*	-80	-15	·
COc1cccc(C2C=C(c3ccc(OC)cc3OC)Nc3nnnn32)c1 (stereo not given)	5	7	81*	-2	-1	-23

Assay outcomes deposited in PubChem by several laboratories.
